SMILES strings stand for the structures. Inconclusive results are not listed. Active and inactive are the calls of the source. How the source made its calls: active means hit-call score of the fitted dose curve at least 0.9, where 1 is the maximum; inconclusive means response in the unintended direction; inactive means score below 0.9.

In general, AC50 refers to the concentration at which the activity in the assay is half-maximal.

Estrogen receptor (Homo sapiens) + Estrogen receptor beta (Homo sapiens), sequence (P03372 whole entry, looked up, the tested form may be a part): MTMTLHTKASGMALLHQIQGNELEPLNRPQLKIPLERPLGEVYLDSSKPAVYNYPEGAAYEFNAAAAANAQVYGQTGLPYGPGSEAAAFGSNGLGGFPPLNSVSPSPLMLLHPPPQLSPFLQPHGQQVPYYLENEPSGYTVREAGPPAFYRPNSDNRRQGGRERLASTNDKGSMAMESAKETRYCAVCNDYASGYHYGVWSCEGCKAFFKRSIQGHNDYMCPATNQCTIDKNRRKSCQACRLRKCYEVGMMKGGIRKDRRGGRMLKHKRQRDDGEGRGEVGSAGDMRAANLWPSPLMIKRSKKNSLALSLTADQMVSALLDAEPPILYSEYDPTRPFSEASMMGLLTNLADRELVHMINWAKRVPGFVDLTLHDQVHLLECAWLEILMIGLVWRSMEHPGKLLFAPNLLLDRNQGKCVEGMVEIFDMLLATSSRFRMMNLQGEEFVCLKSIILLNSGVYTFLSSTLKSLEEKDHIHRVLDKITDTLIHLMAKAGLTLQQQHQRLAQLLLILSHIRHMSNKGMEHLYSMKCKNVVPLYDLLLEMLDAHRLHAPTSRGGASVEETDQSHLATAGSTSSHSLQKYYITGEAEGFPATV
Estrogen receptor (Homo sapiens) + Estrogen receptor beta (Homo sapiens), sequence (Q92731 whole entry, looked up, the tested form may be a part): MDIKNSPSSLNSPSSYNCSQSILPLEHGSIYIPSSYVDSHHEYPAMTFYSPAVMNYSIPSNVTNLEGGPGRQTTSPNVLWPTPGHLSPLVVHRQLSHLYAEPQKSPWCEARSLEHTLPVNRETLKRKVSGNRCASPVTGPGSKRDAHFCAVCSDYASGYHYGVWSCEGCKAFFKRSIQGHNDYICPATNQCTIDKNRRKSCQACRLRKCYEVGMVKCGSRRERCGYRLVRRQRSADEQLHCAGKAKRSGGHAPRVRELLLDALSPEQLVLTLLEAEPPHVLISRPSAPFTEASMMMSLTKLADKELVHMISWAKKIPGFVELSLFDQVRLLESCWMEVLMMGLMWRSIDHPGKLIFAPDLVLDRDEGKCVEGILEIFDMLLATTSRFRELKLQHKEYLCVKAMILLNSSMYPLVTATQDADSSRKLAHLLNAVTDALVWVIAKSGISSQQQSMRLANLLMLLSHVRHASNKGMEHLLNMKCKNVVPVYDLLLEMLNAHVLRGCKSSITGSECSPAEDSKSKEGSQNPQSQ

This assay concerns the target Estrogen receptor (Homo sapiens) + Estrogen receptor beta (Homo sapiens) (UniProt P03372+Q92731). Nature of the assay: OT_ER_ERaERb_0480: Odyssey Thera (OT) 8-hour HEK293T Protein-Complementation Assay for Estrogen Receptor-alpha/-beta Heterodimer (AID 2283352). On the procedure: OT_ER_ERaERb_0480 is a cell-based assay that uses HEK293T, a human kidney cell line, with measurements taken at 8 hours after chemical dosing in a 384-well plate.OT_ER_ERaERb_0480 is one of one assay component(s) measured or calculated from the OT_ER_ERaERb_0480 assay. It is designed to make measurements of protein fragment complementation, a form of binding reporter, as detected with fluorescence intensity signals by Protein-fragment Complementation technology.Data from the assay component OT_ER_ERaERb_0480 was analyzed into 1 assay endpoint. This assay endpoint, OT_ER_ERaERb_0480, was analyzed in the positive analysis fitting direction relative to DMSO as the negative control and baseline of activity. Using a type of binding reporter, measures of receptor for gain-of-signal activity can be used to understand the binding at the pathway-level as they relate to the gene ESR1 and ESR2. Furthermore, this assay endpoint can be referred to as a primary readout, because the performed assay has only produced 1 assay endpoint. To generalize the intended target to other relatable targets, this assay endpoint is annotated to the nuclear receptor intended target family, where the subfamily is steroidal.
Protein-fragment complementation assay, or PCA, is a method for the identification and quantification of protein-protein interactions. In the PCA, the proteins of interest ("bait" and "prey") are each covalently linked to fragments of a third protein (e.g. DHFR, which acts as a "reporter"). Interaction between the bait and the prey proteins brings the fragments of the reporter protein in close proximity to allow them to form a functional reporter protein whose activity can be measured. […] Fluorescent signal in the basal state of the assay is very low and is primarily punctuate and cytoplasmic. Modulation of this assay is quantified as an increase in mean fluorescence intensity in the nucleus (for agonists) or in the nucleus and cytoplasm (antagonists) relative to vehicle controls, and can be quantified on a high content imaging device or a laser scanning cytometer. The latter instrument is favored for this assay because of the rapid mode of data acquisition, the ability to acquire data from the entire cell population in a well (as opposed to a fraction of the well on the high content devices) and the larger dynamic range typically achieved with this instrument. To assess sensitivity of the ER alpha/ER beta LBD assay to ligand, cells were treated with the ER agonist 17- beta-estradiol (E2) in 10-point concentration- response format for 8 hours and monitored response on a laser scanning plate cytometer (Acumen eX3; TTP Lab Tech).
As to `OCCOCCOCCOCCO`, the result was inactive.

For the compound `CC(C)(N)CO`, the outcome was inactive.

`NC(=O)Nc1ccc(Cl)cc1`: the outcome was inactive.

For the compound `CCC/C=C/C=O`, the result was inactive.

In the case of `CC(C)c1cccc(O)c1`, the AC50 was 52 µM (active).

For `c1ccc(CCCc2ccccn2)cc1`, the outcome was inactive.

For `CCN(CC)c1ccc2c(-c3ccccc3C(=O)O)c3ccc(=[N+](CC)CC)cc-3oc2c1`, the AC50 was 12 µM (active).

As to `O=C1c2ccccc2C(=O)N1SC1CCCCC1`, the result was inactive.

For `C=C(C)C(=O)O`, the outcome was inactive.

With `CCCCCCCCCCCCCC(=O)O`, the outcome was inactive.

`Cc1ccc(S)cc1`: the result was inactive.

Regarding `CCCCc1ccc(N)cc1`, the AC50 was 50 µM (active).

As for `OCCN1CCNCC1`, the outcome was inactive.

Regarding `CCCCCCCCC`, the result was inactive.

For `CCCCCCCCCC=O`, the result was inactive.

In the case of `CCCCCCCCC=O`, the outcome was inactive.

Take `CC(=O)OCCOC(C)=O`: the result was inactive.

Consider `CC1COc2ccccc2N1C(=O)C(Cl)Cl` (centres undefined), for which the result was inactive.

Regarding `CCCCOCCOCCOCCOCCO`, the outcome was inactive.

For the origin of these results see PubChem BioAssay (EPA / NIEHS).
